{"source": "ChEMBL document CHEMBL3433997", "about": "“St. Jude Leishmania screening dataset” (2016)", "data": [{"molecular_target": "Glucose transporter (Leishmania mexicana) (UniProt O61059)", "experiment": "ST_JUDE_LEISH: Cytotoxicity at 2uM final concentration against transgenic Leishmania Mexicana promastigotes LmGT2 that are glucose transport deficient and complemented with the L. Mexicana glucose transporter 2. Activity is measured by DNA content using SYBR green in vitro", "format": "functional", "units": {"inhibition": "%"}, "values": [{"smiles": "CN(C)c1cccc(CCNCCc2c[nH]c3ccc(Cl)cc23)c1", "inhibition": 1.58}, {"smiles": "CS(=O)(=O)Nc1ccc2[nH]cc(C3CCN(CC4CCC(NC(=O)/C=C/c5ccccc5Cl)CC4)CC3)c2c1", "note": "(stereo not given)", "inhibition": -0.23}, {"smiles": "CC[C@H]1CN2CC[C@H]1C[C@H]2[C@H](O)c1cc(-c2ccc(F)cc2)nc2ccc(OC)cc12", "inhibition": 1.25}, {"smiles": "CCCc1ccc2c(c1O)CCC(N(CCC)CCC)C2", "note": "(stereo not given)", "inhibition": 2.48}, {"smiles": "CSc1ccc(C[C@@H](C)NC[C@H](O)c2cccc(Cl)c2)cc1", "inhibition": 2.94}, {"smiles": "O=C(/C=C/c1ccc(Cl)c(Cl)c1)N1CCC(CN2CCC(c3c(-c4ccc(F)cc4)[nH]c4ccccc34)CC2)CC1", "inhibition": -4.69}, {"smiles": "O=c1n[n+](C2CCCCC2)[n-]o1", "inhibition": -0.34}, {"smiles": "CC(Cc1ccc(OCCCCOc2ccccc2)cc1)NCCc1ccccc1Cl", "note": "(stereo not given)", "inhibition": 7.82}, {"smiles": "COc1cc(NCCCNC(=O)c2cn(Cc3ccccc3)c3ccccc23)nc2ccccc12", "inhibition": -1.02}, {"smiles": "OC1(c2ccc(Cl)c(C(F)(F)F)c2)CCN(CCOC2c3ccccc3CSc3ccc(Cl)cc32)CC1", "note": "(stereo not given)", "inhibition": 2.27}, {"smiles": "O=[N+]([O-])c1ccc(Oc2c(Cl)cc(S(=O)(=O)N3CCC(CN4CCC(c5c[nH]c6ccccc56)CC4)CC3)cc2Cl)c(Cl)c1", "inhibition": 3.15}, {"smiles": "Cc1[nH]c2ccc(O)cc2c1C1CCN(CC2CCC(NC(=O)/C=C/c3ccc(Cl)c(Cl)c3)CC2)CC1", "note": "(stereo not given)", "inhibition": 0.57}, {"smiles": "O=C(/C=C/c1cc(C(F)(F)F)ccc1F)N1CCC(CN2CCC(c3c[nH]c4ccccc34)CC2)CC1", "inhibition": -1.26}, {"smiles": "COC(=O)C(C)(C)c1ccc(CC(C)NCC(O)c2cccc(C(F)(F)F)c2)cc1", "note": "(stereo not given)", "inhibition": 9.96}, {"smiles": "O=C(Nc1cc(C(F)(F)F)cc(C(F)(F)F)c1)N1CCC(CN2CCC(c3c[nH]c4ccccc34)CC2)CC1", "inhibition": 1.9}]}]}
